Measured values from ChEMBL document CHEMBL3988442, “University of Dundee, Small-Polar-MMV Screening Library” (2021).
Screen size: about 48,000 compounds; about 13,000 (27%) showed an effect of 50% or more. Some of the results follow.

Tested on: Wolbachia pipientis
Experiment: Anti-Wolbachia Cell-Based Screen
Type: functional
Set-up: scale not given: in the data most compounds retested in dose-response had high values
Details: 5 µM

SMILES	Percent Effect [%]
c1cnc(-c2nc(CN3CCCC(Cn4cncn4)C3)cs2)nc1 (centres undefined)	1.551
CN(Cc1ccco1)[C@@H]1CN(Cc2ccc(F)cc2)C[C@@H]2CCCO[C@@H]21.O=C(O)C(F)(F)F.O=C(O)C(F)(F)F	20.99
CC(=O)Nc1ccc(CNC2CC(=O)N(Cc3cccc(F)c3)C2)cc1 (centres undefined)	-1.661
COCC(=O)N1CC[C@@H]2CN(Cc3ccccc3)S(=O)(=O)[C@@H]2CC1	-9.3
CC(C)C(Sc1nccn1C1CC1)C(=O)NCc1cccnc1 (centres undefined)	93.78
CCn1nccc1CNC(=O)C1CC1	8.516
O=C(O)c1cc(S(=O)(=O)Nc2cc(F)ccc2F)cc2c1OCCO2	0.9161
Cc1cc(C(=O)N[C@H]2CN(CCO)C[C@@H]2C2CC2)sc1C	-4.663
CCn1ccnc1CN1CCN(c2ncnc3ccsc23)CC1	18.95
COCCN1CC(C(=O)N(C)Cc2ccc(Cl)s2)CC1=O (centres undefined)	25.53
COCCCN1C(=O)CC[C@H]2CN(Cc3cc4ccccc4o3)CC[C@H]21	-11.4
O=C1CN(C(=O)C2CCCOC2)CCN1Cc1ccc(Cl)cc1 (centres undefined)	-1.465
Cc1ccc2ncn(CC(O)CN3CCC(C)CC3)c(=O)c2c1 (centres undefined)	8.084
COCCN1C(=O)CC[C@@H]2[C@H]1CCN2S(=O)(=O)c1cccs1	103.5
CC(=O)c1ccc(C(=O)N2CCCCC2c2nc[nH]n2)cc1 (centres undefined)	-8.755
C[C@@H]1CN(Cc2cc(C3CCCCC3)no2)CC[C@]1(C)O	4.197
C=C(C)CN1CCC(NC(=O)NCCc2ccccc2OC)CC1	1.808
CCc1ccc(C(C)NCc2nccn2Cc2ccccc2)o1 (centres undefined)	-9.423
CCCN1CCN(C(=O)c2cnccn2)[C@H]2CS(=O)(=O)C[C@H]21	-1.357
O=C(Cc1ccc(F)cc1)NS(=O)(=O)c1ccc(F)c(F)c1	-8.123
Cn1cc(CNC2CCc3ncnn3C2)c(-c2cccnc2)n1 (centres undefined)	-2.662
Cc1cc(C(=O)N(C)Cc2ccn[nH]2)c(NC(=O)C(C)(C)C)s1	-4.418
CCN1CCC(NC(=O)CN2CCCC2Cn2cncn2)CC1 (centres undefined)	1.475
CCOc1ccc(Cl)c(C(=O)N2CCN(C(=O)c3ccoc3C)CC2)n1	-0.3279
COCc1cnc2n1CCN(Cc1cccnc1)C2C.O=C(O)C(F)(F)F.O=C(O)C(F)(F)F (centres undefined)	-12.59

SMILES	Percent Effect [%]
Cc1cccc(N(CCC(N)=O)C(=O)c2cnccn2)c1	-11.19
Cc1ncc(C(=O)N2CC[C@@]3(O)CCN(C4CCCCC4)C[C@H]3C2)cn1	8.568
COCC1(NC(=O)C(c2ccc(F)cc2)N(C)C)CCCC1 (centres undefined)	-2.374
Cc1cc(C)cc(OCCC(=O)N2CCOCC2c2ncon2)c1 (centres undefined)	-11.58
Cc1ccc(N2CCCC3(COCCN(c4ccccn4)C3)C2)nn1.O=C(O)C(F)(F)F (centres undefined)	88.94
O=C1CCc2cc(NC(=O)N3CCCN(Cc4cccs4)CC3)ccc21	4.237
CN1C[C@@H]2COC[C@]2(C(=O)NCCc2cccs2)C1.O=C(O)C(F)(F)F	-4.441
CCC[C@]12CN3C[C@](CCC)(CN(C1)C3c1[nH]c(=O)[nH]c(=O)c1C)C2=O (some centres undefined)	113.9
CN(CCc1ccncc1)C(=O)C1CSCN1C(=O)CC(C)(C)C (centres undefined)	109.1
CN1CC(=O)N(C2CCCNC2)Cc2c(NC3CCC3)ncnc21 (centres undefined)	103.9
O=C(CC1CCCO1)NCCc1ccccc1Br (centres undefined)	-5.645
Cc1ccc(CCNC(=O)NCCCC(N)=O)c(C)c1	-5.264
Cc1nn(C)c(Oc2ccc(Cl)cc2)c1CN1CCOC(CN)C1 (centres undefined)	-15.91
CCCS(=O)(=O)N1CCCC1c1cccc(N(C)C)c1 (centres undefined)	5.298
CNC(=O)CC1c2cccnc2C(=O)N1Cc1ccccc1 (centres undefined)	136.6
COc1cc(N2CC[C@@H](OC)[C@@H]2Cc2ccccc2)ncn1	2.999
O=C(NCc1ccccn1)NC1CCOc2ccccc21 (centres undefined)	10.12
O=C1CC(c2ccccc2)c2c(n3ccsc3nc2=O)N1 (centres undefined)	12.02
Cc1nc(-c2ccc(Cl)s2)sc1C(=O)NCCS(N)(=O)=O	-0.7868
CSCCC1c2nc[nH]c2CCN1Cc1ccnc2ccccc12 (centres undefined)	14.89
Cc1cccc(COC2COC3(CCN(S(C)(=O)=O)CC3)C2)n1.O=C(O)C(F)(F)F (centres undefined)	2.01
COc1ccc(C)cc1CN1CCN(Cc2nccn2C)CC1	-6.315
Cn1c(=O)[nH]c(=O)c2cc(C(=O)N3CCCC3C3CCCC3)cnc21 (centres undefined)	9.231
Cc1noc([C@@]23CCO[C@@H]2CCN(C(=O)CN(C)C)C3)n1	5.284
Cn1nc(Cn2ccnc2)c2c1CN(C(=O)c1ccc[nH]1)C2	-17.57

SMILES	Percent Effect [%]
Cc1nnn2c1COC(CNCc1ccncc1)C2 (centres undefined)	-6.146
Cc1cc(N(C)C)nc(NC2CCc3nc(C)nn3C2)n1 (centres undefined)	0.6524
CCCN(CC)c1ccc(C(=O)N2CCCC2c2cnn(C)c2)cn1 (centres undefined)	104.2
O=C(c1ccccn1)N1CCC(c2nc(O)cc(-c3ccncc3)n2)C1 (centres undefined)	109.3
Cc1nn(C)c(C)c1CCC(=O)N1CCN(CCn2cncn2)CC1	2.467
O=C(Cc1ccsc1)N1C[C@@H]2OCCN(c3cnccn3)[C@@H]2C1.O=C(O)C(F)(F)F	19.14
CC(C)Cn1cnnc1C1CCCN1C(=O)OC(C)(C)C (centres undefined)	4.117
CCCc1cc(C(=O)N2CCCC2c2cccnc2)[nH]n1 (centres undefined)	15.07
Cc1ccc(CN2CCN(CC3CC3)[C@@H]3CS(=O)(=O)C[C@@H]32)cc1C	-7.096
CCc1nn(C)c(Cl)c1CN1CCCC2(CC1)CN(C)C(=O)O2 (centres undefined)	89.96
COCC(C)NC(=O)c1cn(C(C)C)cc2c(=O)[nH]nc1-2 (centres undefined)	106.6
Cc1cccc(CN2C(=O)CO[C@@H]3CN(Cc4nccn4C)C[C@H]32)c1.O=C(O)C(F)(F)F	6.159
O=C(c1ccco1)N(c1ccc(F)cn1)C1CCOCC1	7.992
CC(C)CNC(=O)c1cc(C2CC2)nc2c1c(C1CCCN1)nn2C (centres undefined)	129.8
O=C(NC1CC1)N1CCn2c(Cn3cccn3)cnc2C1.O=C(O)C(F)(F)F	5.205
CCN1C(=O)CC[C@@H]2[C@H]1CCN2S(=O)(=O)c1cccs1	2.968
COc1cc(CCC(=O)N2CCC(c3cc4ncccc4[nH]3)CC2)on1	86.08
CC(C)(NCC(=O)NCC1CC1)c1ccc2c(c1)OCCO2	87.25
COC(=O)C1CCN(c2cncc(-n3nc(C)cc3C)n2)CC1	-8.177
Cn1nc(C2CCNC2)c2c(C(=O)NCC(F)(F)F)cc(C3CC3)nc21 (centres undefined)	104.4
Cn1nccc1CNC(=O)Nc1cc(C(F)(F)F)c[nH]c1=O	-6.749
COc1c(F)cc(NC(=O)NCc2nncn2C2CC2)cc1F	-0.8393
COCCN1C(=O)[C@H]2CC[C@@H]1CN(Cc1nnc(-c3ccccc3)o1)C2	112.1
CC(C)(O)CN1CCN(C(=O)c2cccnc2O)CC1	-5.606
COc1ccc(CN2CCC(c3cc(O)nc(C)n3)C2)c(OC)c1.O=C(O)CC(O)(CC(=O)O)C(=O)O (centres undefined)	122.8

SMILES	Percent Effect [%]
OC1COCCN(Cc2cccc(N3CCOCC3)c2)C1 (centres undefined)	-7.923
Cc1nn(C)c(C)c1CC(=O)NCC1(C(N)=O)CCOCC1	121.1
Cc1ccc(CN2Cc3nnn(C)c3C(COCc3ccccn3)C2)s1.O=C(O)C(F)(F)F.O=C(O)C(F)(F)F (centres undefined)	95.33
Cc1cc(N2CCC(NCCOc3ccccc3)CC2)nc(C)n1	2.138
CCOCC1CN(C(=O)c2cccn2C)Cc2cnn(CC3CC3)c21.O=C(O)C(F)(F)F (centres undefined)	-14.68
Cn1cc(CN2CCOC(CCNC(=O)c3ccsc3)C2)cn1 (centres undefined)	-1.141
COc1ccc(N(CCC(N)=O)C(=O)CSc2ccc(F)c(F)c2)cc1	6.569
CNC(=O)CS(=O)(=O)C1CCN(S(=O)(=O)c2c(F)cccc2F)CC1	3.089
CN1CCOC[C@H]1c1nc(-c2cccnc2)c[nH]1	-3.029
COCC(Nc1ncnc2sc(C)c(C)c12)c1ccnn1C (centres undefined)	-1.475
Cl.OC[C@H]1CC[C@]2(CC1)CN(Cc1ccsc1)Cc1ccccc1O2	114.5
Cc1nccn1CCC1CCCCN1C(=O)c1ccc(N(C)C)cc1 (centres undefined)	11.5
CCS(=O)(=O)N1CC(c2nc(-c3ccncc3)no2)C1	-18.6
Cc1cccc(CN2CCCC(O)(CNCCc3c[nH]cn3)C2=O)c1 (centres undefined)	23.49
O=C(Nc1ccccc1OC1CCOC1)c1ccon1 (centres undefined)	-7.759
c1ccc(-n2ncc(CNC3CCc4ncnn4C3)n2)cc1 (centres undefined)	-11.2
CCN(c1ccc(C(=O)N2CCCC2c2cnn(C)c2)cn1)C(C)C (centres undefined)	103.8
Cc1noc(C)c1-c1nc(C2CCCN(C(=O)CCN)C2)ccc1CO (centres undefined)	106.6
Cn1cc(C2CCCN2C(=O)c2cn(-c3ccccc3)nn2)cn1 (centres undefined)	82.94
Cc1nc(N)sc1C(=O)N1CCCC(c2nccn2CCCN(C)C)C1 (centres undefined)	8.356
O=C(c1cnccn1)N1CCC2(CCN(Cc3ccsc3)CC2)CC1	105.9
O=C(c1cnc(O)cc1O)N1CCCC(CCc2ccccc2F)C1 (centres undefined)	119.6
Cc1nc(C)c(CN(C)C2CCN(C(=O)OC(C)(C)C)CC2)s1	-6.792
CC(=O)N1CCCC1c1cc(N2CCN(C3CCCC3)CC2)cc(C)n1 (centres undefined)	1.456
